We go through 13 compounds from PubChem BioAssay (NCATS).

Results filed as inconclusive are left out. Active and inactive are the calls of the source. Unless noted, calls come from the whole dose curve; as a rule, active = well fitted curve in the direction sought with a large enough effect; inconclusive = small, poorly fitted or top-dose-only effect, or another doubt; inactive = no such curve, though single readings can be large; an effect the other way counts as inactive or inconclusive.

The target in assay [1] is T1, Hexokinase-4 (Homo sapiens) + Glucokinase regulatory protein (Homo sapiens) (UniProt P35557+Q14397). The assay can be described thus: qHTS assay for inhibitors of recombinant human GCK-GKRP interaction: ADP-Glo assay (AID 743206).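 Note: plate controls were DMSO plus enzyme for no effect and no enzyme for full effect.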 Summed up: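 Pin-transferred compounds meet a 15 nM GST-GCK/15 nM FLAG-GKRP/2 uM S6P mix (dispense concentrations). ATP is then added to 0.4 mM final with 5 mM glucose, and the reaction runs 60 min at room temperature. ADP is quantified luminescently.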

Assay [2] has as its target T1, Hexokinase-4 (Homo sapiens) + Glucokinase regulatory protein (Homo sapiens). Description: qHTS assay for inhibitors of recombinant human GCK-GKRP interaction: HTRF assay (AID 743207).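 Note: 0% = DMSO with GCK present and -100% = DMSO wells lacking GCK.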 The essentials: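 GST-GCK and FLAG-GKRP (5 nM each) were combined with 2 uM S6P in pH 7.1 Hepes/MgCl2/KCl/DTT buffer, then compound and anti-FLAG XL665/anti-GST K antibodies were added. After 60 min at room temperature, HTRF 665/615 nm emission was read.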
(In general: In qHTS, concentration-response curves come from the screen itself.)

Assay [3] in a line: qHTS Assay for Identifying Gametocytocidal Compounds (AID 743244).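 Note: % is set by controls: 0 for no effect and ±100 for the full control effect; actives lower the fluorescent signal which means gametocytes are killed.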 The settings on record: P. falciparum 3D7 stage III-V gametocytes, alamarBlue, 72 h; max response: stronger effect = lower value. Summed up:
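Fluorescence at Ex 525/Em 598 nm, recorded 24 h after alamarBlue addition, reports residual metabolic activity of 3D7 gametocytes (stages III–V) following 72 h compound exposure at 37 °C, 5% CO2.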

Assay [4] in a line: qHTS assay for measurement of the activity of small molecule inhibitors on Zika virus induced Caspase-3 activity in human iPSC derived neural progenitor cells (hNPCs) (AID 1224857). Note: % of control where 0% means no effect; nearly all actives have a fitted effect of over 65% in size. Summed up:
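Zika virus (2 FFU/cell) infection of human iPSC-derived NPCs, 6 h, following 1 h compound preincubation. Read-out: Caspase-Glo 3/7 luminescence.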

Assay [5] in a line: qHTS assay for measurement of the activity of small molecule inhibitors on Zika virus induced Caspase-3 activity in human astrocytoma cells (AID 1224859).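 Note: plate controls were ZIKV-infected untreated cells for no effect and uninfected cells for full effect.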 The essentials: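 Caspase activation in ZIKV-infected SNB-19 cells (2 FFU/cell, 6 h) measured by Caspase-Glo 3/7 luminescence after 30 min RT; compound pre-incubated 1 h; normalised to uninfected and infected controls.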
Assay [6] in a line: Natriuretic polypeptide receptor (hNpr1) antagonism - Pilot counterscreen GloSensor control cell line (AID 1347045; calls by dose curve; note: % is set by controls: 0 for no effect and ±100 for the full control effect). The essentials:
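Control counterscreen: luciferase cGMP-biosensor HEK293 cells (no Npr1) received compound for 30 min at room temperature after GloSensor substrate loading. Luminescence was measured before and 20 min after soluble guanylyl cyclase activation by 50 uM nitroprusside.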
In general terms: Counterscreens check selectivity or assay interference.

Assay [7] has as its target Atrial natriuretic peptide receptor 1 (Homo sapiens) (UniProt P16066). Description: Natriuretic polypeptide receptor (hNpr1) antagonism - Pilot screen (AID 1347049; calls by dose curve;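 note: agonist-evoked cGMP luminescence read 20 min after hNppA addition; % is set by controls: 0 for no effect and ±100 for the full control effect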). The essentials:
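cGMP-sensor HEK293/hNpr1 cells, 1500/well, plated overnight at 37C. 2% GloSensor reagent, 2 h RT. Compound (23 nL pin transfer) 30 min RT, baseline luminescence pre-read. 0.1 nM hNppA, 20 min RT, post-read.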

Assay [8] concerns the target Atrial natriuretic peptide receptor 2 (Homo sapiens) (UniProt P20594). The assay can be described thus: Natriuretic polypeptide receptor (hNpr2) antagonism - Pilot subtype selectivity assay (AID 1347050; calls by dose curve; note: % is set by controls: 0 for no effect and ±100 for the full control effect). Summed up:
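Luminescence from a genetically encoded cGMP luciferase biosensor in hNpr2-expressing HEK293 cells is read before and 20 min after adding 1 nM hNppC. Test compounds, in interplate 1:5 titrations, are added 30-50 min ahead of the agonist.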

Assay [9] is described as follows: NS1 protein of Zika virus - qHTS assay to identify small molecule inhibitors in human HEK 293 cells (AID 1347053).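 Note: plate controls were infected untreated cells for no effect and uninfected cells for full effect; nearly all actives have a fitted effect of over 55% in size.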 The essentials: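 In this cell-based screen, HEK 293 cultures received compound for one hour before Zika MR766 at MOI = 0.5. NS1 was quantified 24 hours later by TR-FRET, normalized to virus-free wells and infected wells.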
Assay [10] is described as follows: qHTS profiling of the MIPE4 collection as inhibitors of Plasmodium falciparum (3D7) proliferation (AID 743344; call rule not given here;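 note: scaled between DMSO vehicle wells and 0.29 µM artemisinin as full inhibition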). The settings on record: P. falciparum 3D7 in erythrocytes, SYBR Green DNA fluorescence, 72 h; at 28.5 µM (top of the series). Summed up:
(§1)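 Parasite DNA was quantified by SYBR Green I fluorescence (ex 485, em 535 nm) after overnight lysis in saponin/Triton buffer at room temperature. Cultures at 0.3% parasitemia and 2.5% hematocrit were first exposed to compound for 72 h at 37 C; signals were normalised to artemisinin (0.29 uM) and vehicle wells.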

The nature of assay [11]: qHTS profiling of the MIPE4 collection as inhibitors of Plasmodium falciparum (DD2) proliferation (AID 743345; call rule not given here). The settings on record: P. falciparum Dd2 in erythrocytes, SYBR Green DNA, 72 h; at 28.5 µM (top of the series). The essentials:
as §1

A short description of assay [12]: qHTS profiling of the MIPE4 collection as inhibitors of Plasmodium falciparum (DD2) proliferation (Rep 2) (AID 743346; call rule not given here). The following applies: P. falciparum Dd2 in erythrocytes, SYBR Green DNA, 72 h; at 28.5 µM (top of the series). The essentials: as §1
The nature of assay [13]: qHTS profiling of the MIPE4 collection as inhibitors of Plasmodium falciparum (HB3) proliferation (AID 743347; call rule not given here;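 note: plate controls were DMSO vehicle wells for no effect and artemisinin wells for full effect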). The following applies: P. falciparum HB3 in erythrocytes, SYBR Green DNA, 72 h; at 28.5 µM (top of the series). Summed up: as §1

Chain of Atrial natriuretic peptide receptor 1 (Homo sapiens) (P16066 whole entry, looked up): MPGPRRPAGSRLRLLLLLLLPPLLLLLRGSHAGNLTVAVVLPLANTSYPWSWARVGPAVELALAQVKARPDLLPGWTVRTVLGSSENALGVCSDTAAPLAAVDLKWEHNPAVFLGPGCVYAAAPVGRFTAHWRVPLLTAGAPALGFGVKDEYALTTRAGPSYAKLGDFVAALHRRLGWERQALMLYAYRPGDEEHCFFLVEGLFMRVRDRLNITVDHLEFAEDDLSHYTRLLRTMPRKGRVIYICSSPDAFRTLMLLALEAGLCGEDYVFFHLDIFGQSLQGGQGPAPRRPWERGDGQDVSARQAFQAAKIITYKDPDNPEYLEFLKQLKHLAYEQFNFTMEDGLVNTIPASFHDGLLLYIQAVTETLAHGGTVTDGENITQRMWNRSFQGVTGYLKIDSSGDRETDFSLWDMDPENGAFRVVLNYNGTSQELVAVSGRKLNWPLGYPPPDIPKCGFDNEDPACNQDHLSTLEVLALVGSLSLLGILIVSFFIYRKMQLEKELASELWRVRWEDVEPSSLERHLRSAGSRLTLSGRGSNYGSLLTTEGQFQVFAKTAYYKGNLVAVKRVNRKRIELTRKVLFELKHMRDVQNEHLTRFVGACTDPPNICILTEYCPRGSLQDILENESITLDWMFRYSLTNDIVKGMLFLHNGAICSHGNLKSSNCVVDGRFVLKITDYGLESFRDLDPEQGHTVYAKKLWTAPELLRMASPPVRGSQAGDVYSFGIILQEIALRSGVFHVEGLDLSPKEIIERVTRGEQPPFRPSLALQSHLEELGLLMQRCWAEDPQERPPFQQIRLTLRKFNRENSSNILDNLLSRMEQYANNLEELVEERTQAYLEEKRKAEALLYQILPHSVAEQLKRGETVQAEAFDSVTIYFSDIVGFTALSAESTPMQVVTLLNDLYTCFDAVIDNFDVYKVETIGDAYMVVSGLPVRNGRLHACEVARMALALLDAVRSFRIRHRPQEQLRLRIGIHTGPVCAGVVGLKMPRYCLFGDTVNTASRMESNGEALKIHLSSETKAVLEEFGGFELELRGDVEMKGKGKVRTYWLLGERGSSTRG
T1 sequence (P35557 whole entry, looked up): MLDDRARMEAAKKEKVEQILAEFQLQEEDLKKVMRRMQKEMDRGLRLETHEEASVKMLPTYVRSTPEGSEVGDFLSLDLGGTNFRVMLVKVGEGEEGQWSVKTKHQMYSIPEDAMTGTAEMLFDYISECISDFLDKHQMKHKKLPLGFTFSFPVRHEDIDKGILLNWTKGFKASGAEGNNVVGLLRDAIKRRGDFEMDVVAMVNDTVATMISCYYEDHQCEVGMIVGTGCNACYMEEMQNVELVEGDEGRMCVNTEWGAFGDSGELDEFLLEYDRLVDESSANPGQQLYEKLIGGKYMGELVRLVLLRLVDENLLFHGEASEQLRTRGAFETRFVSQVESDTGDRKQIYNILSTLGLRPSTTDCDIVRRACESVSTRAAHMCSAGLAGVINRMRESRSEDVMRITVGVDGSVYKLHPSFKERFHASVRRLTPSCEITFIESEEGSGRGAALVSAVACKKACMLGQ
T1 sequence (Q14397 whole entry, looked up): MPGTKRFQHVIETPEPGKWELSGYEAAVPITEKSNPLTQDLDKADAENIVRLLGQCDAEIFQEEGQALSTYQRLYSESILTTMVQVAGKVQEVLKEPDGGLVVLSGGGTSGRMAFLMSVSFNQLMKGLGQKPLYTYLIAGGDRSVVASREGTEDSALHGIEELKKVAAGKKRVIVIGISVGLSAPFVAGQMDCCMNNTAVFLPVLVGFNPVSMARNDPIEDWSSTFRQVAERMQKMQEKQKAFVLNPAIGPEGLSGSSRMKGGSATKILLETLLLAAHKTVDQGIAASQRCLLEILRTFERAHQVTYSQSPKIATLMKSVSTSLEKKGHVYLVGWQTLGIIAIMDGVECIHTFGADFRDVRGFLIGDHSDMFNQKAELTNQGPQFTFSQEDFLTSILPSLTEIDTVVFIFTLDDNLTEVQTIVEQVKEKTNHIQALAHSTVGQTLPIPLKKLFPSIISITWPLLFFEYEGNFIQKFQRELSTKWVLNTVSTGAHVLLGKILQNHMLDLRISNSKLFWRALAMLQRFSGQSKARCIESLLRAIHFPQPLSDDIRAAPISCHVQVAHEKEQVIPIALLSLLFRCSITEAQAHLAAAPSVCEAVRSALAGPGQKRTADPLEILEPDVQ
Chain of Atrial natriuretic peptide receptor 2 (Homo sapiens) (P20594 whole entry, looked up): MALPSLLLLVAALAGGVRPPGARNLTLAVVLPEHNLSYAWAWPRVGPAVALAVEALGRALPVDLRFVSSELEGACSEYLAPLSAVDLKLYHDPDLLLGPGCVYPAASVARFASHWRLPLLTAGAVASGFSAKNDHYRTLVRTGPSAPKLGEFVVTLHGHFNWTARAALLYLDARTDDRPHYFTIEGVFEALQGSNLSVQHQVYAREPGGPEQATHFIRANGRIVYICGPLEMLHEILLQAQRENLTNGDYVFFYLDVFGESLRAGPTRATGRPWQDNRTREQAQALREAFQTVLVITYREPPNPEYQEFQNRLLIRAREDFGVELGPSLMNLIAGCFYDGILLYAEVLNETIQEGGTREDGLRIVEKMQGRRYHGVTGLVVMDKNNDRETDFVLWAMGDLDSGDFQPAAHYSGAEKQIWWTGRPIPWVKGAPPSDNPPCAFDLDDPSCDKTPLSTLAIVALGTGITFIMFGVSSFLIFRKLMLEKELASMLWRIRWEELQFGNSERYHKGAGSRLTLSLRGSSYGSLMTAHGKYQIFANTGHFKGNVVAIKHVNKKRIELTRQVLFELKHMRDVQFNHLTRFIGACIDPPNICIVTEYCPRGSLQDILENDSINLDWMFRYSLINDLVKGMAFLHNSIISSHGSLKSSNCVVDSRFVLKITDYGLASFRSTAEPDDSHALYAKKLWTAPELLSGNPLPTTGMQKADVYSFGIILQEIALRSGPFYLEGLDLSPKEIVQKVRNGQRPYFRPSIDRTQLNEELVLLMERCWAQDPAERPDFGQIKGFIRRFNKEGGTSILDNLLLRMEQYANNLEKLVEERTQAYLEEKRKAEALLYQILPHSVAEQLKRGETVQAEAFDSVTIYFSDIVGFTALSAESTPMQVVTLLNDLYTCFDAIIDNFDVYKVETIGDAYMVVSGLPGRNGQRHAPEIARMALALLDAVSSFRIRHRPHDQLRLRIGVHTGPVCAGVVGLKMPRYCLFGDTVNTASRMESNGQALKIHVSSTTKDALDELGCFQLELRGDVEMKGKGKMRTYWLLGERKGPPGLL

As for `O=C1C2C=CC=CC2=NC(=S)N1CCN1CCC(=C(c2ccc(F)cc2)c2ccc(F)cc2)CC1` (stereo not given), the Potency entry in assay [1], in assay [2], in assay [4], in assay [5], in [6] and in assay [7] was “inactive” in each case. For the same compound, the Potency result in assay [8] and in [9] was “inactive” in each case. For the same compound, in assay [3], the max response is 2.83% (inactive).

Regarding `CCCCS(=N)(=O)CC[C@H](N)C(=O)O` (stereo not given in full), the Potency result in [2], in assay [4], in assay [5], in assay [6], in assay [7] and in assay [8] was “inactive” each time. Besides, the Potency result in assay [9] is “inactive”. For the same compound, in assay [3], the max response is 6.27% (inactive).

In the case of `NCCC1CCCC(CCN)N1` (stereo not given), the Potency entry in assay [1], in [2], in [4], in assay [5], in [6] and in assay [7] was “inactive” in each case. In addition, the Potency entry in assay [8] and in assay [9] was “inactive” in each case. In addition, the max response in assay [3] is 30.6% (inactive).

As to `Nn1nnc2ccccc21`, the Potency entry in [1], in assay [2], in assay [4], in [5], in [6] and in assay [7] was “inactive” each time. Further, the Potency entry in [8] and in assay [9] was “inactive” each time. Also, the max response in assay [3] is 16.9% (inactive).

Take `Cc1nc(N=Nc2ccc(S(=O)(=O)O)cc2S(=O)(=O)O)c(COP(=O)(O)O)c(C=O)c1O`: the Potency entry in [1], in [2], in assay [4], in assay [5], in assay [6] and in assay [7] was “inactive” throughout. For the same compound, the Potency entry in assay [8] and in assay [9] was “inactive” in each case. Also, in assay [3], the max response is 14.8% (inactive). The compound further returned a parasite growth, % of DMSO control in [10] of 98.1%. Further, the parasite growth remaining, % of DMSO control (lower = more inhibition) in [11] stood at 100%. Further, in [12], the parasite growth, % of control (lower = inhibition) was 213%. The growth, % of control in assay [13] was 93.6%.

Regarding `N#Cc1cc2nc(O)c(O)nc2cc1[N+](=O)[O-]`, the Potency result in [1], in assay [2], in assay [4], in assay [5], in assay [6] and in assay [7] was “inactive” in each case. The Potency entry in assay [8] and in assay [9] was “inactive” throughout. The max response in assay [3] is 15.6% (inactive).

As to `C=CCNc1ncnc2ccc(Br)cc12`, the Potency entry in assay [1], in assay [2], in assay [4], in assay [5], in assay [6] and in assay [7] was “inactive” in each case. For the same compound, the Potency entry in assay [8] and in assay [9] was “inactive” each time. In addition, the max response in assay [3] is 27.4% (inactive).

With `Cn1c(=O)c2[nH]c(C3CCCC3)nc2n(C)c1=O`, the Potency result in assay [1], in [2], in assay [4], in assay [5], in assay [6] and in [7] was “inactive” each time. The Potency result in assay [8] and in assay [9] was “inactive” each time. For the same compound, the max response in [3] was 9.69% (inactive).

Turning to `O=C(O)c1ccccc1Nc1cccc(OCc2ccc3ccccc3n2)c1`, the Potency entry in [2], in [4], in [5], in assay [6], in assay [7] and in assay [8] was “inactive” each time. Further, the Potency entry in assay [9] is “inactive”. Further, the max response in [3] was 1.28% (inactive).

Regarding `Cc1nc(N=Nc2cc(S(=O)(=O)O)c3cc([N+](=O)[O-])cc(S(=O)(=O)O)c3c2)c(COP(=O)(O)O)c(C=O)c1O`, the Potency entry in [1], in assay [4], in assay [5], in [6], in [7] and in assay [8] was “inactive” throughout. Also, the Potency result in [9] was “inactive”. For the same compound, in [3], the max response was -2.01% (inactive).

For `Oc1ccc(Cn2cc[nH]c2=S)cc1`, the Potency result in [1], in assay [2], in [4], in [5], in [6] and in assay [7] was “inactive” each time. In addition, the Potency entry in [8] and in [9] was “inactive” each time. For the same compound, the max response in [3] was 24% (inactive).

With `Nc1ncnc2c1ncn2C1CCCO1` (stereo not given), the Potency result in assay [2], in [4], in assay [5], in [6], in [7] and in assay [8] was “inactive” throughout. Also, the Potency result in assay [9] is “inactive”.

For `CC(N)=NCCCC[C@@H](N)C(=O)O`, the Potency result in assay [2], in assay [4], in assay [5], in assay [6], in assay [7] and in [8] was “inactive” each time. Besides, the Potency result in assay [9] is “inactive”. Also, the max response in assay [3] is 25.1% (inactive).
